# According to the supplement of paper PMC8728848:
# About 410 targets per protein were measured; listed, in parts, are those with the strongest signals and a random draw of the rest.
# How the values were obtained:
# Assay in all cases: glycan array binding signal (z-score within array); higher = stronger binding
# Conditions in all cases: glycan notation: IUPAC condensed, linker removed
# [1] = target: Fuc(a1-2)Gal(b1-3)[Fuc(a1-4)]GlcNAc
# Summary of the method: (§1)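 Glycan array data were curated from 3228 arrays in the Consortium for Functional Glycomics database and kept only where the protein sequence was available. Glycan names were converted to IUPAC-condensed notation, and columns mapping to the same glycan were averaged. The binding signal is a within-array Z-score, averaged across arrays of the same protein sequence at different concentrations or buffers and across linkers. Negative Z-scores can be read as non-binding.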
# Fuc(a1-2)Gal(b1-4)Glc = target: Fuc(a1-2)Gal(b1-4)Glc
# Summary of the method: as §1
# [2] = target: Fuc(a1-2)Gal6S(b1-4)GlcNAc
# Summary of the method: as §1
# [3] = target: Fuc(a1-2)[Gal(a1-3)]Gal(b1-4)GlcNAc
# Summary of the method: as §1
# [4] = target: Fuc(a1-2)[Gal(a1-3)]Gal(b1-4)GlcNAc(b1-2)Man(a1-3)[Fuc(a1-2)[Gal(a1-3)]Gal(b1-4)GlcNAc(b1-2)Man(a1-6)]Man(b1-4)GlcNAc(b1-4)GlcNAc
# Summary of the method: as §1
# [5] = target: Fuc(a1-2)[Gal(a1-3)]Gal(b1-4)GlcNAc(b1-3)GalNAc
# Summary of the method: as §1
# [6] = target: Fuc(a1-2)[Gal(a1-3)]Gal(b1-4)[Fuc(a1-3)]Glc
# Summary of the method: as §1
# [7] = target: Fuc(a1-2)[GalNAc(a1-4)]Gal(b1-4)GlcNAc
# Summary of the method: as §1
# [8] = target: Fuc(a1-3)[Gal(b1-4)]Glc6S
# Summary of the method: as §1
# [9] = target: Gal(a1-3)Fuc(a1-2)Gal(b1-4)GlcNAc(b1-3)[Gal(a1-3)Fuc(a1-2)Gal(b1-4)GlcNAc(b1-6)]GalNAc
# Summary of the method: as §1
# Gal(a1-3)Gal(b1-4)GlcNAc = target: Gal(a1-3)Gal(b1-4)GlcNAc
# Summary of the method: as §1
# [10] = target: Gal(a1-4)Gal(b1-3)GlcNAc(b1-2)Man(a1-3)[Gal(a1-4)Gal(b1-3)GlcNAc(b1-2)Man(a1-6)]Man(b1-4)GlcNAc(b1-4)GlcNAc
# Summary of the method: as §1
# Gal(a1-4)GlcNAc = target: Gal(a1-4)GlcNAc
# Summary of the method: as §1
# [11] = target: Gal(b1-3)Gal(b1-4)GlcNAc(b1-2)Man(a1-3)[Gal(b1-3)Gal(b1-4)GlcNAc(b1-2)Man(a1-6)]Man(b1-4)GlcNAc(b1-4)GlcNAc
# Summary of the method: as §1
# Gal(b1-3)GlcNAc = target: Gal(b1-3)GlcNAc
# Summary of the method: as §1
# [12] = target: Gal(b1-3)GlcNAc(b1-2)Man(a1-3)[Gal(b1-3)GlcNAc(b1-2)Man(a1-6)]Man(b1-4)GlcNAc(b1-4)[Fuc(a1-6)]GlcNAc
# Summary of the method: as §1
# [13] = target: Gal(b1-3)GlcNAc(b1-3)Gal(b1-4)GlcNAc
# Summary of the method: as §1
# [14] = target: Gal(b1-3)[Fuc(a1-4)]GlcNAc(b1-2)Man(a1-3)[Gal(b1-3)[Fuc(a1-4)]GlcNAc(b1-2)Man(a1-6)]Man(b1-4)GlcNAc(b1-4)[Fuc(a1-6)]GlcNAc
# Summary of the method: as §1
# [15] = target: Gal(b1-4)GlcNAc(b1-3)Gal(b1-4)Glc
# Summary of the method: as §1
# [16] = target: Gal(b1-4)GlcNAc(b1-3)GalNAc
# Summary of the method: as §1
# [17] = target: GalNAc(a1-3)Fuc(a1-2)Gal(b1-4)GlcNAc(b1-3)[GalNAc(a1-3)Fuc(a1-2)Gal(b1-4)GlcNAc(b1-6)]GalNAc
# Summary of the method: as §1
# GalNAc(b1-4)Gal(b1-4)Glc = target: GalNAc(b1-4)Gal(b1-4)Glc
# Summary of the method: as §1
# GlcA(b1-3)Gal = target: GlcA(b1-3)Gal
# Summary of the method: as §1
# GlcNAc(b1-3)Gal(b1-4)Glc = target: GlcNAc(b1-3)Gal(b1-4)Glc
# Summary of the method: as §1
# Kdn(a2-3)Gal(b1-4)Glc = target: Kdn(a2-3)Gal(b1-4)Glc
# Summary of the method: as §1
# Kdn(a2-6)Gal(b1-4)GlcNAc = target: Kdn(a2-6)Gal(b1-4)GlcNAc
# Summary of the method: as §1
# [18] = target: Neu5Ac(a2-3)Gal(b1-4)GlcNAc(b1-3)Gal(b1-4)[Fuc(a1-3)]GlcNAc
# Summary of the method: as §1
# [19] = target: Neu5Ac(a2-3)[GalNAc(b1-4)]Gal(b1-4)GlcNAc(b1-3)GalNAc
# Summary of the method: as §1
# Neu5Ac(a2-6)GalNAc = target: Neu5Ac(a2-6)GalNAc
# Summary of the method: as §1
# [20] = target: Neu5Ac9Ac(a2-3)Gal(b1-4)GlcNAc
# Summary of the method: as §1
binder,measurement,setting,value
SCA (Schizophyllum commune) (protein) MGIDQGVYLITNAGSGTAATLKDGYVKGWERIKGKEQLNQLWFVKSVKTSASDPGYAAFNLATNKVLDLEKGLADRGTPILGWDYHEGDNQHWVIKKQADGKYYKIQSVKTQTFVDLNNGGKDNGTKIQGWVGSWDETNSHQRWVFNQFSATGSRIKSILDTHPKIHGKVIVEWPDRIYFTPDQYIFEAIWAKTGLADIKPRDPLFQSEAYEKVFKGWVVSRAQEIIKVDGFDILVGSLSLVEKSTQKIKVLDVSVRTSDDKSPDLSQIVFFDPESGRTLVDIPEGYEVNSVII,glycan array binding signal (z-score),[1],-0.163
same,glycan array binding signal (z-score),Fuc(a1-2)Gal(b1-4)Glc,-0.153
same,glycan array binding signal (z-score),[2],-0.161
same,glycan array binding signal (z-score),[3],5.61
same,glycan array binding signal (z-score),[4],7.08
same,glycan array binding signal (z-score),[5],2.52
same,glycan array binding signal (z-score),[6],-0.163
same,glycan array binding signal (z-score),[7],0.703
same,glycan array binding signal (z-score),[8],-0.16
same,glycan array binding signal (z-score),[9],6.72
same,glycan array binding signal (z-score),Gal(a1-3)Gal(b1-4)GlcNAc,8.25
same,glycan array binding signal (z-score),[10],3.68
same,glycan array binding signal (z-score),Gal(a1-4)GlcNAc,-0.135
same,glycan array binding signal (z-score),[11],11.4
same,glycan array binding signal (z-score),Gal(b1-3)GlcNAc,-0.162
same,glycan array binding signal (z-score),[12],-0.159
same,glycan array binding signal (z-score),[13],-0.158
same,glycan array binding signal (z-score),[14],-0.054
same,glycan array binding signal (z-score),[15],-0.16
same,glycan array binding signal (z-score),[16],-0.159
same,glycan array binding signal (z-score),[17],0.835
same,glycan array binding signal (z-score),GalNAc(b1-4)Gal(b1-4)Glc,-0.162
same,glycan array binding signal (z-score),GlcA(b1-3)Gal,8.44
same,glycan array binding signal (z-score),GlcNAc(b1-3)Gal(b1-4)Glc,-0.158
same,glycan array binding signal (z-score),Kdn(a2-3)Gal(b1-4)Glc,-0.152
same,glycan array binding signal (z-score),Kdn(a2-6)Gal(b1-4)GlcNAc,-0.162
same,glycan array binding signal (z-score),[18],-0.164
same,glycan array binding signal (z-score),[19],-0.161
same,glycan array binding signal (z-score),Neu5Ac(a2-6)GalNAc,-0.162
same,glycan array binding signal (z-score),[20],-0.16
